Results published in PubChem BioAssay (NCI).
The panel holds about 79,000 compounds, 15% with a hit somewhere; the sample as a whole holds those more often. Active and inactive are the calls of the source. Rule as the data show it: active = growth inhibition above about 70%; inactive = the rest.

Tests used:
[1] = NCI Yeast Anticancer Drug Screen. Data for the rad52 strain (AID 147);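 also: 0% = growth of vehicle-treated control cultures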; details: S. cerevisiae rad52 mutant growth inhibition, hits give high values
Outline: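 The repair-mutant yeast strain was incubated with compounds, then growth was read and inhibition derived relative to vehicle.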

[2] = NCI Yeast Anticancer Drug Screen. Data for the wt1 strain (AID 149);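 also: 0% = growth of vehicle-treated wt1 cultures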; details: S. cerevisiae wt1 strain (SPY 50644) growth inhibition, hits give high values
Outline: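 Readout: yeast growth inhibition, normalised to vehicle controls, in the wt1 strain exposed to test compounds.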

[3] = NCI Yeast Anticancer Drug Screen. Data for the rad50EPP+ strain (AID 151);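 also: 0% = growth of vehicle-treated control cultures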; details: S. cerevisiae rad50 mutant strain, hits give high values
Outline: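 Vehicle-normalised growth inhibition; rad50EPP+ yeast strain, altered in DNA damage repair, compound-treated.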

[4] = NCI Yeast Anticancer Drug Screen. Data for the rad50 strain (AID 155);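 also: 0% = growth of vehicle-only cultures of the same strain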; details: S. cerevisiae rad50 strain growth inhibition, hits give high values
Outline: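 Compounds were tested on a yeast strain with an engineered DNA damage repair alteration; the reported value is growth inhibition normalised to vehicle treatment.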

[5] = NCI Yeast Anticancer Drug Screen. Data for the mec2-1 strain (AID 157); details: S. cerevisiae mec2-1 strain, hits give high values
Outline: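 Mutant yeast (mec2-1) grown with compound; growth inhibition relative to vehicle control reported.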

[6] = NCI Yeast Anticancer Drug Screen. Data for the rad14 strain (AID 159);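 also: 0% = growth of vehicle-treated control cultures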; details: S. cerevisiae rad14 strain growth inhibition, hits give high values
Outline: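 Compound-treated yeast with a defined DNA-repair lesion; growth inhibition normalised to vehicle-treated cultures.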

[7] = NCI Yeast Anticancer Drug Screen. Data for the sgs1 mgt1 strain (AID 161);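 also: 0% = growth of cultures given vehicle only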; details: S. cerevisiae sgs1 mgt1 strain, hits give high values
Outline: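 Yeast cells carrying a defined DNA-repair defect were exposed to test compounds. Growth inhibition was measured relative to vehicle-treated controls.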

[8] = NCI Yeast Anticancer Drug Screen. Data for the CLN2oe strain (AID 163);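 also: 0% = growth of vehicle-only control cultures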; details: S. cerevisiae CLN2oe strain, hits give high values
Outline: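 Compounds are applied to yeast harbouring a defined cell-cycle control change; reduced growth compared with vehicle-treated controls gives the value.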

[9] = NCI Yeast Anticancer Drug Screen. Data for the cln2 rad14 strain (AID 165);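 also: 0% = growth equal to vehicle treated cultures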; details: S. cerevisiae cln2 rad14 strain, hits give high values
Outline: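 Readout is yeast growth inhibition versus vehicle-treated controls, using a strain with cln2 and rad14 alterations exposed to compound.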

[10] = NCI Yeast Anticancer Drug Screen. Data for the bub3 strain (AID 167); details: S. cerevisiae bub3 mutant strain, hits give high values
Outline: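 Growth of a checkpoint-deficient yeast mutant is measured after compound exposure. Values represent inhibition relative to vehicle.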

[11] = NCI Yeast Anticancer Drug Screen. Data for the wt2 strain (AID 169);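 also: 0% = growth of vehicle-treated yeast cultures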; details: S. cerevisiae wt2 strain growth inhibition, hits give high values
Outline: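 Against vehicle-treated controls, the growth of yeast exposed to each compound was compared, and the inhibition was recorded.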

[12] = NCI Yeast Anticancer Drug Screen. Data for the sgs1 strain (AID 173);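 also: 0% = growth of vehicle-only control cultures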; details: S. cerevisiae sgs1 mutant, hits give high values
Outline: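 Each compound was added to cultures of the altered yeast strain. Growth was recorded, and inhibition was derived by comparison with vehicle controls.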

[13] = NCI Yeast Anticancer Drug Screen. Data for the mlh1 rad18 strain (AID 175); details: S. cerevisiae mlh1 rad18 strain growth inhibition, hits give high values
Outline: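 Genetically defined yeast (DNA repair-deficient) exposed to compounds; growth inhibition determined relative to vehicle.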

[14] = NCI Yeast Anticancer Drug Screen. Data for the rad18 strain (AID 177); details: S. cerevisiae rad18 mutant growth inhibition, hits give high values
Outline: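 Vehicle-treated cultures served as the baseline for scoring compound-induced growth inhibition in DNA-repair-mutant yeast.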

[15] = at 5.0 µM (retest, dose inferred, filed as 0.5)
[16] = at 50.0 µM (retest, dose inferred, filed as 5.0)

Measured: growth inhibition

CC(=O)N1C(=O)/C(=C\C(=O)c2ccc([N+](=O)[O-])cc2)c2ccccc21
inactive: [1]; at 1.2 µM -14% | [1]; at 3.7 µM 18% | [1]; at 11.0 µM 53% | [2]; at 1.2 µM -10% | [2]; at 3.7 µM -15% | [2]; at 11.0 µM 21% | [3]; at 1.2 µM -12% | [3]; at 3.7 µM 35% | [3]; at 11.0 µM 4% | [4]; at 1.2 µM 0% | [4]; at 3.7 µM -8% | [4]; [15] 41% | [4]; at 11.0 µM 34% | [5]; at 1.2 µM -10% | [5]; at 3.7 µM 13% | [5]; [15] 60% | [5]; at 11.0 µM 28% | [6]; at 1.2 µM -8% | [6]; at 3.7 µM 9% | [6]; at 11.0 µM 31% | [7]; [15] 46% | [8]; at 1.2 µM -31% | [8]; at 3.7 µM 4% | [8]; at 11.0 µM 28% | [8]; at 33.0 µM 51% | [9]; [15] 25% | [9]; [16] 66% | [10]; at 1.2 µM -33% | [10]; at 3.7 µM -11% | [10]; [15] 12% | [10]; at 11.0 µM 22% | [11]; at 1.2 µM 29% | [11]; at 3.7 µM 55% | [12]; at 1.2 µM -13% | [12]; at 3.7 µM 27% | [12]; at 11.0 µM 66% | [14]; at 1.2 µM 1% | [14]; at 3.7 µM 26% | [14]; at 11.0 µM 61%
active: [1]; at 33.0 µM 92% | [1]; at 100.0 µM 97% | [2]; at 33.0 µM 77% | [2]; at 100.0 µM 97% | [3]; at 33.0 µM 89% | [3]; at 100.0 µM 95% | [4]; at 33.0 µM 93% | [4]; [16] 98% | [4]; at 50.0 µM 85.5% | [4]; at 100.0 µM 95% | [5]; at 33.0 µM 91% | [5]; [16] 98% | [5]; at 50.0 µM 89.5% | [5]; at 100.0 µM 97% | [6]; at 33.0 µM 86% | [6]; at 100.0 µM 97% | [7]; [16] 98% | [7]; at 50.0 µM 88.8% | [8]; at 100.0 µM 96% | [9]; at 50.0 µM 84.5% | [10]; at 33.0 µM 95% | [10]; [16] 96% | [10]; at 50.0 µM 86.8% | [10]; at 100.0 µM 96% | [11]; at 11.0 µM 93% | [11]; at 33.0 µM 98% | [11]; at 100.0 µM 98% | [12]; at 33.0 µM 96% | [12]; at 100.0 µM 96% | [13]; [15] 72% | [13]; [16] 98% | [13]; at 50.0 µM 85.7% | [14]; at 33.0 µM 90% | [14]; at 100.0 µM 97%
